High-throughput results as filed in PubChem BioAssay.
UBC9 SUMO inh – blocks human SUMOylation mediated by UBC9 | actives 0.36% (n = 290,000) | HTRF SUMOylation assay, SAE1/SAE2 + UBC9, in vitro | AID 2006 | inhibition, % at 35 µM; in the data active means inhibition above about 50%, passing the limit was not always enough
Target sequence (P63279 whole entry, looked up): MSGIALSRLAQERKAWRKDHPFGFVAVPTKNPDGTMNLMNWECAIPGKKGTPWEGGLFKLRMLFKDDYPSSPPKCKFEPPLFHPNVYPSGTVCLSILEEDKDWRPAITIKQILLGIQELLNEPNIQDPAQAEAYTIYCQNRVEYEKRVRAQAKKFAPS
sPLA2-III inh – Inhibits HGIII-sPLA2 liposome hydrolysis, primary screen | inhibition, % at 12.2 µM | actives 0.56% (n = 370,000) | QFRET BODIPY PC-A2 liposome hydrolysis, fluorescence | Q9NZ20;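 active means inhibition above mean plus 3 SD of compounds lying within the high and low control bounds, cut at about 19% in these data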;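 further: 0% = median of test compound wells and 100% = no enzyme DMSO wells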
UBC13 inh – blocks human UBC13 polyubiquitin chain formation | actives 0.47% (n = 330,000) | TR-FRET | P61088 | inhibition, % at 20 µM; in the data active means inhibition above about 45%, passing the limit was not always enough
Target sequence (P61088 whole entry, looked up): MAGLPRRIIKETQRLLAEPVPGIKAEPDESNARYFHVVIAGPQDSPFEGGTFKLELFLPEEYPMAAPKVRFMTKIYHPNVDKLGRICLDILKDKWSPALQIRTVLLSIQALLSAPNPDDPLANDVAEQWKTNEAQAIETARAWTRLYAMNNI
GRIN3A LBD mod – modulates the human NR3A ligand-binding domain. Tm shift relative to glycine control, % at 25 µM. AID 1259313. NR3A LBD differential scanning fluorimetry, Tm shift; 0% = protein alone, 100% = glycine-bound protein. actives 2.5% (n = 340,000);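 active means melting temperature shift of at least 10% of the positive control shift, at one fixed dose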
* = called active by the depositor; u = inconclusive; x = no result given. A selection: hits, their analogues and other compounds. The true share with any hit is near 3.3%.

SMILES	UBC9 SUMO inh	sPLA2-III inh	UBC13 inh	GRIN3A LBD mod
COC(=O)[C@]12C[C@H](CC(=O)N3CCC(c4ccccc4)CC3)C(=O)N(Cc3ccc(Cl)cc3Cl)C1=C[C@H](C1CCCC1)O[C@@H]2C	x	3	x	x
O=C(CSc1nnc(-c2cccs2)o1)Nc1cc(Cl)cc(Cl)c1	x	-16	x	x
CCOC(=O)c1sc(NC(=O)Nc2ccccc2Cl)cc1C	-13	-18	-21	28*
Cc1ccccc1-c1nc(-c2ccc(NC(=O)c3ccc(Br)o3)cc2)no1	8	0	5	29*
Cc1ccc(S(=O)(=O)N(CC(=O)Nc2ccc(Cl)c([N+](=O)[O-])c2)C2CCCCC2)cc1	-29	-19	-1	11*
COC(=O)C1CN(Cc2cn(Cc3ccc(Cl)cc3)nn2)CCS(=O)(=O)N1Cc1ccc(Cl)cc1 (stereo not given)	x	-13	x	x
Cc1cccc(C(=O)Oc2ccc(/C=N/NC(=O)c3ccc(O)cc3)cc2)c1	2	-16	9	23*
Cc1cc(NS(=O)(=O)c2ccc(NC(=O)CSc3nc4sc(C)c(C)c4c(=O)n3Cc3ccco3)cc2)nc(C)n1	x	-33	x	x
COc1ccc(/C=C2\CC3(OC(=O)C4CCCCC4)CCCN2C3)cc1 (stereo not given)	x	-2	x	x
CCOc1cc(/C=C2\SC(=O)N(c3ccc(O)cc3)C2=O)ccc1O	7	-18	-4	0
CC1=Nc2ccccc2/C1=C\c1nc(-c2ccc(F)cc2)oc1O	19	0	-116	30*
Cc1ccc(-c2cc3nc(-c4ccco4)cc(N4CCN(Cc5ccoc5)CC4)n3n2)cc1	x	0	x	x
COc1ccccc1-n1c(-c2ccco2)n[nH]c1=S	2	7	4	3
CC(C)n1cc(/C=N\NC(=O)c2cc3c(ccc4ccccc43)o2)c2ccccc21	-13	-2	x	-2
COCc1cn(-c2cccc(-c3noc4c3C(=O)N(CC(=O)N3CCOCC3)CC4)c2)nn1	x	1	x	x
COc1ccc(-c2cc(=O)c3c(O)c(OC)c(O)cc3o2)cc1	7	2	3	12*
O=C1C(CCS(=O)c2ccccc2)C(=O)N(c2ccccc2)N1c1ccccc1 (stereo not given)	1	-14	0	17*
Cc1ccc2nc(CSc3nc(C)ccc3C#N)[nH]c2c1	21	4	-8	29*
COCCOc1ccc(C(F)(F)F)cc1NC(=O)COC(=O)Cc1c[nH]c2ccccc12	x	-102	10	21*
c1ccc(C2=NN(c3ccccc3)CC2)cc1	-10	-10	5	2
CC(C)NC(=S)N=Nc1c(O)[nH]c2ccc([N+](=O)[O-])cc12	-26	2	u	18*
C=C(C)[C@H]1CC=C(C(=O)O)CC1	x	x	x	2
CN1CCCN(C(=O)C2CCN(c3ncnc4c3sc3cccc(F)c34)CC2)CC1	x	5	x	x
CCC[C@H]1[C@@H](NC(=O)c2cccc(Cl)c2)CC[C@@]23CCCN2C(=O)CCC[C@@H]13	x	-5	x	x
COc1cccc2c1C1COC3C4CC(C(=O)O)C(C(C2)N13)N4C (stereo not given)	x	1	x	14*
SMILES	UBC9 SUMO inh	sPLA2-III inh	UBC13 inh	GRIN3A LBD mod
O=C(COc1cccc(C(F)(F)F)c1)Nc1ccc2[nH]ncc2c1	12	-3	3	18*
CN(C)c1ccc(N=Nc2ccccc2Br)cc1	-11	17	-134	0
COC(=O)[C@]12C[C@H](CC(=O)NCC34CC5CC(CC(C5)C3)C4)C(=O)N(Cc3ccc(Cl)cc3Cl)C1=C[C@H](C(C)C)O[C@@H]2C1CC1	x	3	x	x
CCc1ccc(N2C(=O)C[C@@](C#N)(C(=O)OC)[C@H]2c2ccccc2)cc1	x	-2	x	x
O=C1C2=C(NC(=S)NC2c2ccc(Cl)cc2)NC(c2ccc(Cl)cc2)N1c1ccc(Cl)cc1 (stereo not given)	-42	12	1	22*
COc1ccc(Cl)cc1C(=O)O/N=C(\N)c1ccncc1	-3	-1	11	11*
Cc1ccccc1NS(=O)(=O)c1cccc2nonc12	3	-6	-5	3
COc1ccc(/C=N/Nc2nonc2N)cc1OC	-20	-1	15	-8
Clc1ccc2nc(N3CCNCC3)nc(-c3ccccc3)c2c1	15	15	u	-3
CCOc1ccc(CCN2C(=O)C(=O)N([C@@H](CC(C)C)CN3CCC[C@H]3CN3C(=O)C(=O)NC[C@@H]3CC(C)C)C[C@@H]2CC(C)C)cc1	x	-13	x	x
CCOC(=O)c1c(NC2OC(=O)c3c2ccc(OC)c3OC)sc(C(=O)OC(C)(C)C)c1C (stereo not given)	-1	-4	16	18*
O=C(O)COc1ccc(/C=C/c2ccc3cccc([N+](=O)[O-])c3n2)cc1	10	8	-18	18*
CC(C)(C)c1ccc(-c2nnc(SCC(=O)Nc3ccc(S(=O)(=O)Nc4nccs4)cc3)n2Cc2ccco2)cc1	x	0	x	x
CC(=O)N1CCc2cc(C(=O)CN3CCCCC3)ccc21	9	5	-5	13*
COc1ccc(NC(=O)c2ccc3ccccc3n2)cc1S(=O)(=O)Nc1ccccc1Cl	3	-21	-16	16*
CCOC(=O)c1c(NC(=O)COc2ccccc2OCC)sc2c1CC(C)(C)NC2(C)C	x	x	14	-2
CN1CCN(c2oc(-c3ccccc3F)nc2S(=O)(=O)c2ccc(Cl)cc2)CC1	5	x	-2	10*
C=CCn1c(SCC(=O)Nc2ccc(F)cc2)nc2cc(C(=O)O)ccc2c1=O	11	-3	-16	15*
COC(=O)[C@]12C=CCN1[C@@H](c1ccc(C(F)(F)F)cc1)c1c(c3ccccc3n1S(=O)(=O)c1ccc(C)cc1)C2	x	9	x	x
Cc1ccc(N2C(=O)CC(N(CCc3ccccc3)C(=S)Nc3ccc(N(C)C)cc3)C2=O)cc1 (stereo not given)	-33	-6	-16	6
CCOc1cc(CCNC(=O)c2cc(-c3ccccc3)c(N3CCOCC3)s2)ccc1OC	x	14	x	x
CCOc1ccc(-n2c(SCc3ccc(C#N)cc3)nnc2-c2ccco2)cc1	x	0	x	x
CCOC(=O)c1ccc(NC(=O)c2ccccc2)cc1	18	7	5	-3
O=S(=O)(N/N=C/c1ccc(Cl)cc1)c1ccc(Cc2ncc(C(F)(F)F)cc2Cl)s1	14	-13	-18	29*
COc1ccc(Cl)cc1C(=O)Nc1ccc2c(c1)OCO2	-5	4	0	28*
Cc1ccc(NC(=O)COC(=O)COc2ccc(Cl)cc2)c([N+](=O)[O-])c1	-26	3	-15	-2
Fc1ccc(-c2nc3cnccn3c2NC2CCCC2)cc1	54*	6	10	1
Cc1onc(C(=O)N2CCN(C(c3ccc(Cl)cc3)c3ccc(Cl)cc3)CC2)c1[N+](=O)[O-]	x	-36	x	x
